Results on 18 molecules are retold here after PubChem BioAssay (NCATS).

Values without a mark were called inactive. Records with an inconclusive call do not appear. Activity calls are given as the source filed them. Unless noted, the call rests on the fitted dose curve; in most records, active means well fitted curve in either direction with a large enough effect (not every such curve was filed as active); inconclusive means small, poorly fitted or top-dose-only effect, or another doubt; inactive means flat fitted curve, though single readings scatter.

The target of assay [1] is Lysosomal acid glucosylceramidase (Homo sapiens) (UniProt P04062). The assay is described as follows: Glucocerebrosidase-p2 (AID 348; in the data active means potency below about 10 µM; further: potency means the concentration at half of the fitted maximal effect). Particulars: purified GBA, blue fluorogenic substrate, 40 min. The method, boiled down:
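Normal human glucocerebrosidase (0.2 nM) with blue fluorogenic substrate (80 uM final) in citrate/phosphate pH 5.9 with 10mM sodium taurocholate, 0.01% tween-20; 40 min RT, NaOH/glycine stop; fluorescence Ex 365/Em 440; AC50 from a titration from 0.6 nM upwards.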

The nature of assay [2]: AP1 Signaling Pathway (AID 357). Further: on the % scale 0 is the no-effect control and ±100 the full control effect. Particulars: ME-180 AP-1-bla reporter, EGF-induced, beta-lactamase ratio, 5 h; at 7.69 µM (top of the series) unless noted. The method, boiled down: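 ME-180 cells with beta-lactamase reporter under AP-1 response element, stimulated with EC50 EGF; compounds tested in titration series, 5 h at 37 °C. CCF4 substrate added 2.5 h at room temperature; 460/530 nm emission ratio gave %activity and AC50.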

A short description of assay [3]: NFAT Signaling Pathway (AID 444).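 Further: carbachol stimulus at about its EC50 of 1 µM final; on the % scale 0 is the no-effect control and ±100 the full control effect.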 As to conditions: Jurkat NFAT-bla M1, carbachol, beta-lactamase ratio, 5 h; at 7.69 µM (top of the series) unless noted. The method, boiled down:
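Jurkat cells with NFAT-driven β-lactamase reporter and co-expressed M1 receptor, stimulated with carbachol (final 1 uM, ~EC50), compound titration, 5 h at 37 °C. CCF4 loaded 1 h at RT; 460/530 nm ratio gave %activity and AC50.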

Assay [4] is described as follows: Stat Signaling Pathway (AID 446).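 Further: ME-180 cervical cancer cells given 40 pM IL-6 alongside compound; SIE-controlled beta-lactamase reporter measured as 460/530 nm FRET emission ratio; on the % scale 0 is the no-effect control and ±100 the full control effect.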 Particulars: ME-180 (cervical carcinoma) SIE beta-lactamase reporter, IL-6 stimulated, 5 h; at 7.69 µM (top of the series) unless noted. The essentials:
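Normalization used AC90 stimulation (300 pM IL-6) and AC90 inhibition (125 nM pan-JAK inhibitor at 40 pM IL-6). The underlying signal is SIE-driven beta-lactamase in ME-180 cells after 5 h IL-6 exposure with compound.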

The target in assay [5] is Glucocorticoid receptor (Homo sapiens) (UniProt P04150). The assay is described as follows: GR-GFP Redistribution (AID 450;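 active means compounds whose dose series gives a full or clear partial fitted curve of increased nuclear translocation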; further: potency means the concentration at half of the fitted maximal effect). Particulars: U2OS GR-GFP nuclear translocation, laser cytometry, 2 h.
Glucocorticoid receptor (Homo sapiens), sequence (P04150 whole entry, looked up, the tested form may be a part): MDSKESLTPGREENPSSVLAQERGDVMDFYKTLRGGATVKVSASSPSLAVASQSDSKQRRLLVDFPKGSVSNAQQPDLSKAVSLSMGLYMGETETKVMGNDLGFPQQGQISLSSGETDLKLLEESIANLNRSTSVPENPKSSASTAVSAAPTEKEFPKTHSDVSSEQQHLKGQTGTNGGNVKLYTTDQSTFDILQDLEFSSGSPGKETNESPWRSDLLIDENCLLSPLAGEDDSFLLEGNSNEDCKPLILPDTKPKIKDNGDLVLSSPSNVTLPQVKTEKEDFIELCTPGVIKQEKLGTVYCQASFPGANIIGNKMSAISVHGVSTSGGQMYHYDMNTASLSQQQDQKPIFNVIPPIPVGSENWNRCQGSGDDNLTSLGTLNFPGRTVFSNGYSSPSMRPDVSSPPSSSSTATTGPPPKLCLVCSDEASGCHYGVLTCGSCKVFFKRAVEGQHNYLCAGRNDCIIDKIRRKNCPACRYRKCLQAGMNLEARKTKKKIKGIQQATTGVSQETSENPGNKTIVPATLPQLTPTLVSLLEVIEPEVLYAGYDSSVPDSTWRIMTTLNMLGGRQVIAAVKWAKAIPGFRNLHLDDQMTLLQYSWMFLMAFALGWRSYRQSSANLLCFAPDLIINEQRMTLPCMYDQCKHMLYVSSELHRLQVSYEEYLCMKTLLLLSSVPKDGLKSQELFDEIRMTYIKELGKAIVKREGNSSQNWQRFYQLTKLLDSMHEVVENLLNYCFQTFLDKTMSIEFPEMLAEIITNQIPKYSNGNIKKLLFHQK
Assay [6] shares this target. Description: GR-EFC Redistribution (AID 451; calls by dose curve; further: potency means the concentration at half of the fitted maximal effect). Particulars: CHO-K1 GR-EFC translocation, beta-gal luminescence, 2 h. The method, boiled down: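 CHO-K1 cells expressing nuclear EA and GR-ED fragments of b-gal; compounds titrated up to 46 uM final, 2 h at 37 C. GR nuclear translocation read as complemented b-gal luminescence after 1 h RT detection.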
The target of assay [7] is Mitogen-activated protein kinase 10 (Mus musculus) (UniProt Q61831). The assay is described as follows: JNK3 AlphaScreen Assay (AID 530).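 Further: kinase came from lysate of stimulated human HepG2 cells; signal reports phosphorylation of biotinylated GST-cJun 1-79 at Ser73 with 10 µM ATP; on the % scale 0 is the no-effect control and ±100 the full control effect.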 As to conditions: JNK3 lysate, c-Jun phosphorylation; series mostly up to 11.4 µM. The method, boiled down:
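Activity was read by AlphaScreen after JNK3-containing HepG2 lysate (cytokine pre-activated) phosphorylated biotinylated GST-cJun with 10 uM ATP at room temperature. Phospho-Ser73 cJun antibody with Protein-A acceptor beads provided detection.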

The target in assay [8] is 3',5'-cyclic-AMP phosphodiesterase 4B (Homo sapiens) (UniProt Q07343). The assay is described as follows: qHTS Assay for Inhibitors of PDE-IV (AID 607; active means well fitted activation curve with a large enough effect in the main read-out, with a control signal flat, not every such curve was filed as active; further: % of control where 0% means no effect). As to conditions: HEK293 ACTOne CNG channel cells, membrane potential fluorescence; series mostly up to 22.9 µM. The method, boiled down: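 HEK293 ACTOne cells with CNG channel (1000/well), endogenous PDE4; membrane potential dye, compounds up to 22.9 uM final. Fluorescence Ex 535/Em 590; RO 20-1724 (100 uM final) as reference.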
3',5'-cyclic-AMP phosphodiesterase 4B (Homo sapiens), sequence (Q07343 whole entry, looked up): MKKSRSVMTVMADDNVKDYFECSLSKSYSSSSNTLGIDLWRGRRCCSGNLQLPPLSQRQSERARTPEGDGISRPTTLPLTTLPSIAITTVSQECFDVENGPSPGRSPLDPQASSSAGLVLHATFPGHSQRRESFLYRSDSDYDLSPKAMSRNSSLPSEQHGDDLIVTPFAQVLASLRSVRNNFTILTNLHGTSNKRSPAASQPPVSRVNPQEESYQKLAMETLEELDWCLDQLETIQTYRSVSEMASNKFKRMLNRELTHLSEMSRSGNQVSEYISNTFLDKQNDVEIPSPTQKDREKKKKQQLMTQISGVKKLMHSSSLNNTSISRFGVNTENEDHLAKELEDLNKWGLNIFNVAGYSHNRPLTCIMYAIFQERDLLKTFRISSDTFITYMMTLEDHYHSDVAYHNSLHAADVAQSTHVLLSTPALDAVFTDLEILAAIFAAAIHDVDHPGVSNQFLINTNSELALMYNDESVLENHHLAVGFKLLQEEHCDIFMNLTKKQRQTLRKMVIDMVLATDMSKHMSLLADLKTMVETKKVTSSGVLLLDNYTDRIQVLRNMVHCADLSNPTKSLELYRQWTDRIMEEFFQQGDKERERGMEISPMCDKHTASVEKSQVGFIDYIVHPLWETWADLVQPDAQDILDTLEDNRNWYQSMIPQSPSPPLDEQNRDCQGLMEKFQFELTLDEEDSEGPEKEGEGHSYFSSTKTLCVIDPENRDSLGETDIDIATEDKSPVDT
For orientation: In qHTS, concentration-response curves come from the screen itself.

Lysosomal acid glucosylceramidase (Homo sapiens), sequence (P04062 whole entry, looked up): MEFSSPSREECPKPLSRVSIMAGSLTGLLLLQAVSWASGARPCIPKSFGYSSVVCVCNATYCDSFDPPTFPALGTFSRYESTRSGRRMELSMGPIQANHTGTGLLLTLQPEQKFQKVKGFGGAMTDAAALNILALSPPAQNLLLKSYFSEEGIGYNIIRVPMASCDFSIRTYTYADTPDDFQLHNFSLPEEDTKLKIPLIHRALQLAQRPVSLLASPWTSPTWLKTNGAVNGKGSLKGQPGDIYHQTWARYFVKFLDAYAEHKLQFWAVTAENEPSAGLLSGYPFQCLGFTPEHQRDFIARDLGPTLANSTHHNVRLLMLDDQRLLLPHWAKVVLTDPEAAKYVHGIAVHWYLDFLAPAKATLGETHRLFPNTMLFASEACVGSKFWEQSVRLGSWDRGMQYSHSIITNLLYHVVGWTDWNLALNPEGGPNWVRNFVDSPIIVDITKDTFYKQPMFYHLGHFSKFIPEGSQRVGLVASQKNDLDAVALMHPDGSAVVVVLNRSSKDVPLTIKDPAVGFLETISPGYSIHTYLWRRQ

For the molecule `Nc1c(S(=O)(=O)O)cc(S(=O)(=O)O)c2ccc(N=Nc3ccccc3)c(O)c12`, the Potency is > 11.4 µM in assay [1], 2.59 µM (active) in assay [5] and > 9.22 µM in assay [6]. Moreover, the activity change, negative = inhibition is 1.28% in assay [2] and -3.14% in assay [3]. The activity, negative = inhibition in assay [4] is -2.56%. Besides, the Potency entry in assay [7] and in assay [8] was “inactive” in each case.
For the molecule `Nc1nc(SCC(=O)c2ccc(Br)cc2)c2[nH]cnc2n1`, the Potency was > 11.4 µM in assay [1], > 46 µM in assay [5] and > 9.22 µM in assay [6]. For the same molecule, the activity change, negative = inhibition in assay [2] is -11.1%; in assay [3], 23.5%. Moreover, the activity, negative = inhibition in assay [4] is 1.94%. In addition, the Potency entry in assay [7] and in assay [8] was “inactive” in each case.
In the case of `COc1cc(C(=O)O)c([N+](=O)[O-])c(OC)c1OC`, the Potency in assay [1] is > 11.4 µM; in assay [5], > 46 µM; in assay [6], > 9.22 µM. Further, the activity change, negative = inhibition was 4.41% in assay [2] and 3.25% in assay [3]. The activity, negative = inhibition in assay [4] was 0.596%. Moreover, the Potency result in assay [7] and in assay [8] was “inactive” throughout.
Turning to `Cc1ccc2nc(-c3ccc(NC(=O)c4ccc(N)cc4)c(S(=O)(=O)O)c3)sc2c1`, the Potency was > 11.4 µM in assay [1], > 46 µM in assay [5] and > 9.22 µM in assay [6]. Also, the activity change, negative = inhibition in assay [2] was -3.73%; in assay [3], 12.1%. In assay [4], the activity, negative = inhibition was -11.4%. For the same molecule, the Potency entry in assay [7] and in assay [8] was “inactive” each time.
Turning to `COc1ccc2c(c1)CCc1c(-c3noc4c3CCc3cc(OC)ccc3-4)noc1-2`, the Potency in assay [1] was > 11.4 µM; in assay [5], > 46 µM; in assay [6], > 9.22 µM. For the same molecule, the activity change, negative = inhibition in assay [2] was -10.7%; in assay [3], -3.27%. Also, the activity, negative = inhibition in assay [4] is 2.75%. Moreover, the Potency entry in assay [7] and in assay [8] was “inactive” throughout.
For the molecule `O=c1ccc(-c2ccccc2)n[nH]1`, the Potency is > 11.4 µM in assay [1], > 46 µM in assay [5] and > 9.22 µM in assay [6]. In addition, the figures for the activity change, negative = inhibition in assay [2] and in assay [3] were 1.12% and -2.18%, respectively. The activity, negative = inhibition in assay [4] was -3.27%. Also, the Potency result in assay [7] and in assay [8] was “inactive” throughout.
On to `CC(C)=CCNc1ncnc2c1c(C#N)cn2[C@H]1O[C@@H](CO)[C@@H](O)[C@@H]1O`, for which the values for the Potency in assay [1], in assay [5] and in assay [6] were > 11.4 µM, > 46 µM and > 9.22 µM, respectively. The values for the activity change, negative = inhibition in assay [2] and in assay [3] were -1.6% and 6.29%, respectively. Moreover, in assay [4], the activity, negative = inhibition was 10.4%. The Potency result in assay [7] and in assay [8] was “inactive” throughout.
As for `CC(NC(=O)c1ccccc1)(C(=O)O)C(=O)O`, the Potency is > 11.4 µM in assay [1], > 46 µM in assay [5] and > 9.22 µM in assay [6]. In addition, the activity change, negative = inhibition is 2.23% in assay [2] and -6.87% in assay [3]. For the same molecule, in assay [4], the activity, negative = inhibition was 14.4%. The Potency result in assay [7] and in assay [8] was “inactive” each time.
With `COC(=O)c1cc(=O)[nH]c(=O)[nH]1`, the Potency was > 11.4 µM in assay [1], > 46 µM in assay [5] and > 9.22 µM in assay [6]. Also, the activity change, negative = inhibition was 9.08% in assay [2] and 1.11% in assay [3]. Also, the activity, negative = inhibition in assay [4] was -3.43%. Also, the Potency result in assay [7] and in assay [8] was “inactive” throughout.
For `CN(C)CCCN=C(N)N`, the Potency in assay [1] was > 11.4 µM; in assay [5] it was > 46 µM; in assay [6], > 9.22 µM. Also, the figures for the activity change, negative = inhibition in assay [2] and in assay [3] were 11.7% and 4.78%, respectively. The activity, negative = inhibition in assay [4] was 2.14%. For the same molecule, the Potency entry in assay [7] and in assay [8] was “inactive” each time.
As to `C/C(=N/NC(=O)c1ccncc1)c1ccccc1Cl`, the Potency was > 11.4 µM in assay [1], > 46 µM in assay [5] and > 9.22 µM in assay [6]. The activity change, negative = inhibition is 12.5% in assay [2] and 8.3% in assay [3]. For the same molecule, in assay [4], the activity, negative = inhibition is -2.05%. For the same molecule, the Potency result in assay [7] and in assay [8] was “inactive” throughout.
For `O=[N+]([O-])c1ccc2c(c1)c(S(=O)(=O)O)cc1nonc12`, the Potency in assay [1] is > 11.4 µM; in assay [5] it was > 46 µM; in assay [6] it was > 9.22 µM. Moreover, the activity change, negative = inhibition in assay [2] is -3.17%; in assay [3], 6.23%. Besides, in assay [4], the activity, negative = inhibition was 19.1%. Moreover, the Potency entry in assay [7] and in assay [8] was “inactive” each time.
For the molecule `NNC(=O)CS(=O)(=O)Nc1ncccn1`, the figures for the Potency in assay [1], in assay [5] and in assay [6] were > 11.4 µM, > 46 µM and > 9.22 µM, respectively. Also, the activity change, negative = inhibition in assay [2] was -0.0437%; in assay [3] it was 3.94%. In addition, the activity, negative = inhibition in assay [4] is -3.75%. Moreover, the Potency entry in assay [7] and in assay [8] was “inactive” in each case.
Take `CC(=O)Nc1cc(CN2CCCCC2)c(O)c2ncccc12`: the values for the Potency in assay [1], in assay [5] and in assay [6] were > 11.4 µM, > 46 µM and > 9.22 µM, respectively. The activity change, negative = inhibition in assay [2] was 4.21%; in assay [3] it was -27.8%. In addition, the activity, negative = inhibition in assay [4] is 6.71%. In addition, the Potency entry in assay [7] and in assay [8] was “inactive” throughout.
Consider `[Cu].[NH-][C@H](CC(=O)O)C(=O)O.[NH-][C@H](CC(=O)O)C(=O)O`, for which the Potency in assay [1] is > 11.4 µM; in assay [5], > 46 µM; in assay [6] it was > 9.22 µM. Moreover, the activity change, negative = inhibition in assay [2] was 5.72%; in assay [3] it was 8.79%. Moreover, the activity, negative = inhibition in assay [4] is 13.3%. Moreover, the Potency result in assay [7] and in assay [8] was “inactive” each time.
For `CC(C)c1cc(CN(C)C)c(O)c(C(C)(C)C)c1`, the Potency in assay [1] was > 11.4 µM; in assay [5] it was > 46 µM; in assay [6], > 9.22 µM. In addition, the activity change, negative = inhibition is 1.46% in assay [2] and -5.67% in assay [3]. Further, in assay [4], the activity, negative = inhibition was -8.11%. In addition, the Potency entry in assay [7] and in assay [8] was “inactive” each time.
Consider `Cc1nc(N)nc2ccccc12`, for which the Potency in assay [1] was > 11.4 µM; in assay [5] it was > 46 µM; in assay [6], > 9.22 µM. Also, the values for the activity change, negative = inhibition in assay [2] and in assay [3] were -0.162% and 0.491%, respectively. The activity, negative = inhibition in assay [4] is 2.21%. Besides, the Potency result in assay [7] and in assay [8] was “inactive” throughout.
In the case of `NC1=N[C@H](c2ccc(Cl)cc2)N(c2ccc(S(=O)(=O)Nc3ncccn3)cc2)C(N)=N1`, the results for the Potency in assay [1], in assay [5] and in assay [6] were > 11.4 µM, > 46 µM and > 9.22 µM, respectively. The activity change, negative = inhibition in assay [2] is -10.6%; in assay [3], -0.0424%. Besides, the activity, negative = inhibition in assay [4] was -0.946%. Also, the Potency entry in assay [7] and in assay [8] was “inactive” each time.
